Measurements as given in PubChem BioAssay (NCI).
This is part of a sample that, as a whole, favours compounds with a hit. Of some 79,000 tested, about 15% had one in any assay. Values without a mark were called inactive. The source made the active and inactive calls. Rule as the data show it: active = growth inhibition above about 70%; inactive = the rest.

What was measured:
[1] = NCI Yeast Anticancer Drug Screen. Data for the rad50 strain (AID 155);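 also: 0% = growth of vehicle-only cultures of the same strain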; details: S. cerevisiae rad50 strain growth inhibition; at 50.0 µM; active compounds read high
Procedure, shortened: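 Cells are treated with compound, grown, and their growth is then scored against vehicle-only cultures of the same repair-deficient yeast strain.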

[2] = NCI Yeast Anticancer Drug Screen. Data for the mec2-1 strain (AID 157); details: S. cerevisiae mec2-1 strain, at 50.0 µM, active compounds read high
Procedure, shortened: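 Yeast mec2-1 mutant treated with compound. Readout: growth inhibition vs vehicle controls.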

[3] = NCI Yeast Anticancer Drug Screen. Data for the sgs1 mgt1 strain (AID 161);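 also: 0% = growth of cultures given vehicle only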; details: S. cerevisiae sgs1 mgt1 strain, at 50.0 µM, active compounds read high
Procedure, shortened: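 Inhibition of yeast growth, normalised to vehicle-treated controls, is reported for a strain bearing genetic alterations in DNA damage repair.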

[4] = NCI Yeast Anticancer Drug Screen. Data for the bub3 strain (AID 167); details: S. cerevisiae bub3 mutant strain, at 50.0 µM, active compounds read high
Procedure, shortened: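 Part of a panel of yeast mutants defective in DNA damage repair or cell cycle regulation. Each strain is grown with compound, and inhibition is calculated relative to solvent-treated cultures.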

[5] = NCI Yeast Anticancer Drug Screen. Data for the mlh1 rad18 strain (AID 175); details: S. cerevisiae mlh1 rad18 strain growth inhibition; at 50.0 µM; active compounds read high
Procedure, shortened: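 Yeast w/ defined DNA-repair lesions; compound exposure; growth vs vehicle controls → % inhibition.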

[6] = NCI Yeast Anticancer Drug Screen. Data for the cln2 rad14 strain (AID 165);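 also: 0% = growth equal to vehicle treated cultures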; details: S. cerevisiae cln2 rad14 strain, at 50.0 µM, active compounds read high
Procedure, shortened: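 cln2 rad14 yeast strain; compound exposure; growth inhibition read vs vehicle controls.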

| SMILES | growth inhibition [1] | growth inhibition [2] | growth inhibition [3] | growth inhibition [4] [%] | growth inhibition [5] | growth inhibition [6] |
| --- | --- | --- | --- | --- | --- | --- |
| CN1C/C(=C\c2ccc(C(=O)O)cc2)C(=O)/C(=C/c2ccc(C(=O)O)cc2)C1 | 33.3% | 5.35% | 28.1% | -5 | 19.7% | – |
| O=C1c2ccccc2C(=O)N1Cc1ccc(CN2C(=O)c3ccccc3C2=O)cc1 | -9% | -3.75% | -16% | -1.55 | -11.1% | – |
| O=C(Nc1ccc(Cl)cc1)/C(Cc1cccc[n+]1[O-])=N\Nc1ccc([N+](=O)[O-])cc1[N+](=O)[O-] | -19.4% | -17% | -6.2% | -26.6 | -20.2% | – |
| Cn1nc2c(c1-c1ccncc1)CCc1ccccc1-2 | 3.9% | 65.3% | 36% | 66.1 | 24.6% | – |
| CNC(=O)CCCCC(=O)NC | -5.65% | -7.9% | -2.7% | -10.8 | -19.2% | – |
| COc1cc2ccc(/C=C/C(=O)c3ccc4c(c3)OCO4)cc2cc1OC | -7.3% | -3.75% | 3.25% | 6.4 | -4.65% | – |
| COC(=O)[C@@H](CO)NC(=O)OC(C)(C)C | -27.6% | -15% | -24.1% | 9.4 | -12.8% | – |
| CCCCCCSc1ccc([N+](=O)[O-])cc1[N+](=O)[O-] | 4.95% | -6% | -10.6% | 24.9 | -21.1% | – |
| c1ccc(SCCC(Sc2ccccc2)Sc2ccccc2)cc1 | -3.45% | 5% | -3.75% | -1.6 | 3.65% | – |
| COc1ccc(C2CC(c3ccccc3)=NN2c2ccccc2)cc1 (stereo not given) | 0.75% | -14.4% | 5.85% | 4.85 | 7.95% | – |
| Cc1csc2nc3[nH]ncc3c(=O)n12 | -21.6% | -59% | -15.1% | -5.65 | -14.9% | – |
| CCC(CCN(C)C)(OC(C)=O)c1ccccc1 (stereo not given) | 10.4% | -0.55% | -3% | 30.9 | -15.8% | – |
| CSc1ccc(C(=O)C[n+]2cc3ccccc3cc2C)cc1 | -34.4% | -2.5% | -16.1% | 2.75 | 0.7% | – |
| COc1ccc(C(=O)C/C(=N\N(C(=O)c2ccc(OC)cc2)c2ccccc2)c2ccc(OC)cc2)cc1 | 13.6% | -24.8% | 9.9% | -9.85 | 6.5% | – |
| Cc1ccc2ccccc2c1CP(=O)(O)O | -18.9% | -11.1% | -10.4% | 15.2 | -31.4% | – |
| O=C1CN(N2C(=O)CSC2C23CC4CC(CC(C4)C2)C3)C(=O)CN1c1ccccc1 (stereo not given) | 7.2% | 2.1% | 13% | -2.6 | 12.8% | – |
| CN1CCCCC1C[CH2][Sn]([c]1ccccc1)([c]1ccccc1)[c]1ccccc1 (stereo not given) | 99.6% (active) | 99.5% (active) | 99.7% (active) | – | 99.5% (active) | 99.2% (active) |
| O/N=C/C(=Nc1cccc2ccccc12)NO | -11.1% | -12.8% | -12.1% | -5.7 | 13.9% | – |
| O=S(=O)(N/N=C(/CC/C(=N\NS(=O)(=O)c1ccccc1)c1ccccc1)c1ccccc1)c1ccccc1 | 27.7% | 5.2% | 11.7% | -2 | 7.95% | – |
| CCCCn1c2nc(=O)n(C)c(=O)c-2cc2ccccc21 | 29% | 16.7% | 22.6% | 17.8 | 34.7% | – |
| COC(=O)NN(C(=O)OC)C12CCCC1N(C(=O)OC)N(C(=O)OC)c1c2ccc2ccccc12 (stereo not given) | 32.1% | -1.55% | 0.6% | 1.9 | 6.75% | – |
| Cn1c(=O)n(C2(C)CSC2)c2ccccc21 | -27.2% | -14.6% | -46.1% | -3.35 | -33.9% | – |
| c1ccc(C2CN3CCSC3=N2)cc1 (stereo not given) | -30.4% | -34.8% | -19.1% | -12.2 | -16.9% | – |
| Cc1ccccc1N=C(N)Nc1ccccc1 | 5.5% | -4.85% | -3.9% | -10.6 | -6.7% | – |

| SMILES | growth inhibition [1] | growth inhibition [2] | growth inhibition [3] | growth inhibition [4] [%] | growth inhibition [5] | growth inhibition [6] |
| --- | --- | --- | --- | --- | --- | --- |
| Nc1nc(N)c2nc(-c3ccc([N+](=O)[O-])cc3)c(Cl)nc2n1 | -8.2% | -16.3% | -11.9% | -27 | -28.7% | – |
| CCCCCCCCCCCCCCCCCC(=O)CCCCCCCCCCCCCCCCC | -17.3% | -21.7% | -6.65% | -6.2 | -16.7% | – |
| CCCCC(=O)NC1=CC(=O)c2ccccc2C1=O | 41.2% | 30.4% | 47.1% | 56.1 | 45.8% | – |
| COc1c2c(cc3c1C(=O)Cc1ccc4c(c1CN(C)CC3)OCO4)OCO2 | 7.15% | -3.4% | -1.15% | 8.95 | 7.25% | – |
| CCOc1ccc(OCC)c(NC(=O)OC(C)C)c1 | -6.35% | -3.25% | 20.3% | 47.5 | 12.9% | – |
| Cc1ccc(S(=O)(=O)[N-]C2C(=O)c3ccccc3C(=O)C2[n+]2cccc(C(N)=O)c2)cc1 (stereo not given) | -1.75% | 2% | 9.5% | 8.8 | -38.8% | – |
| N#C/C(=C\N1CC(=O)NC1=S)C(=O)c1ccc2ccccc2c1 | -20.4% | 15.6% | -26.2% | 3.25 | -17.4% | – |
| Cc1c(F)c(N)c2c(=O)cc(-c3ccc(N)c(F)c3)oc2c1F | 32.8% | 16.1% | 30.1% | 22.9 | 1.2% | – |
| O=C(Nc1ccccc1)C1C2C=CC(C2)C1C(=O)Nc1ccccc1 (stereo not given) | 0.2% | 27.9% | 5.05% | 21.4 | -8.25% | – |
| O=C(Oc1ccc2c(c1)CCN2C(=O)c1cc2c(cc1[N+](=O)[O-])OCO2)c1ccc2c(c1)OCO2 | 17.4% | 7.2% | -2.3% | -4.8 | 11.2% | – |
| CC1(C)N=C(N)N=C(N)N1c1cccc(CSc2ccccc2)c1 | -14.2% | -11.8% | -20.8% | -18.1 | -19.6% | – |
| Cc1ccn2c(=O)c(CCBr)c(C)nc2c1 | 12.8% | -4.65% | 5.25% | 6.05 | 2.25% | – |
| Cc1ccccc1C(=O)OC1CCCC1 | 13.1% | -1.45% | 2.95% | 8.1 | 0.5% | – |
| CC1(C)OC(=O)C(=Cc2ccc(-c3ccccc3[N+](=O)[O-])o2)C(=O)O1 | 3.05% | 6.25% | 31% | 29.5 | 26.6% | – |
| CCOC(=O)/C=C/C1(CCOC(C)=O)CCCCC1 | 12.8% | -27.8% | -2.9% | -4 | 14.9% | – |
| Cc1cccc(C(=O)c2ccc(C)cc2C)c1 | 17.1% | 6.65% | -7.55% | -0.7 | 5.4% | – |
| COC(=O)C1(CC(=O)CC(=O)CC2(C(=O)OC)NC(=S)NC(=O)C2C#N)NC(=S)NC(=O)C1C#N (stereo not given) | -17.4% | – | -24.6% | 5.55 | 13.8% | 4.05% |
| O=C1CC(=O)N(c2ccccc2)N1 | 35.2% | – | 45% | 35.1 | 16.9% | 19.9% |
| CC1CP(=O)(Cc2ccccc2)C(C)(c2ccccc2)C1=O (stereo not given) | -18.4% | – | 31.4% | 40.2 | -6.5% | -4.2% |
| CCN(CC)CCCC(C)NC(=O)c1ccc2c(c1O)C(=O)c1ccccc1C2=O (stereo not given) | 64% | – | 65.6% | 30.1 | 84.6% (active) | 58.5% |
| CCCCC(CC)COS(=O)(=O)O (stereo not given) | -16.3% | – | -30.9% | -27 | -42% | -42% |
| N#CCCSC(=S)C(C#N)C(=N)c1ccccc1 (stereo not given) | 13.2% | – | 14.2% | -18.9 | 10.3% | 1.5% |
| COc1cc(CNC(=S)CCCCCCCCCCC(C)C)ccc1O | -20.1% | – | -4.5% | 15.2 | -21.4% | -26.4% |
